Key:
Experiment in all cases: PBM binding z-score (relative to random genomic background probes); higher = stronger binding; sequences stand for … in GC…GCGATTGACAGCGTAGAATGAAGG
[1] = system: FXR:RXRa (NR concentration 270 nM, RXRa partner concentration 90 nM)
How it was run: (§1)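 Each nuclear receptor dimer, without ligand, was incubated for 1 h on custom Agilent 4×180K protein-binding microarrays. Binding was detected with antibodies against each partner (one per run), and scanned fluorescence was regression-normalized. The binding z-scores are referenced to random human genomic background probes.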

[2] = system: LXRa:RXRa (NR concentration 270 nM, RXRa partner concentration 90 nM)
How it was run: as §1

[3] = system: LXRa homodimer (NR concentration 270 nM)
How it was run: as §1

[4] = system: LXRb:RXRa (NR concentration 270 nM, RXRa partner concentration 90 nM)
How it was run: as §1

[5] = system: LXRb homodimer (NR concentration 270 nM)
How it was run: as §1

[6] = system: PPARa:RXRa (NR concentration 270 nM, RXRa partner concentration 90 nM)
How it was run: as §1

[7] = system: PPARg:RXRa (NR concentration 180 nM, RXRa partner concentration 90 nM)
How it was run: as §1

[8] = system: PPARg:RXRa 270nM:90nM, anti-RXR (NR concentration 270 nM, RXRa partner concentration 90 nM)
How it was run: as §1

[9] = system: PPARg:RXRa 30nM:10nM, anti-RXR (NR concentration 30 nM, RXRa partner concentration 10 nM)
How it was run: as §1

[10] = system: PPARg:RXRa 90nM:30nM, anti-RXR (NR concentration 90 nM, RXRa partner concentration 30 nM)
How it was run: as §1

[11] = system: PPARg:RXRa DBDmut IVT, anti-RXR (DBD mutation: RXRa K156A/R161A, NR concentration 270 nM, RXRa partner concentration 90 nM)
How it was run: as §1

[12] = system: PPARg:RXRa IVT, anti-PPARg (NR concentration 270 nM, RXRa partner concentration 90 nM)
How it was run: as §1

[13] = system: PPARg DBDmut:RXRa IVT, anti-PPARg (DBD mutation: PPARg1 K132A/R137A, NR concentration 270 nM, RXRa partner concentration 90 nM)
How it was run: as §1

[14] = system: PPARg DBDmut IVT, anti-PPARg (DBD mutation: PPARg1 K132A/R137A, NR concentration 270 nM)
How it was run: as §1

[15] = system: PPARg homodimer (NR concentration 180 nM)
How it was run: as §1

[16] = system: PXR:RXRa (NR concentration 270 nM, RXRa partner concentration 90 nM)
How it was run: as §1

[17] = system: PXR homodimer (NR concentration 270 nM)
How it was run: as §1

[18] = system: RARa:RXR (NR concentration 270 nM, RXRa partner concentration 90 nM)
How it was run: as §1

[19] = system: RARa homodimer (NR concentration 270 nM)
How it was run: as §1

[20] = system: RARb:RXRa (NR concentration 270 nM, RXRa partner concentration 90 nM)
How it was run: as §1

Sequence | PBM binding z-score [1] | PBM binding z-score [2] | PBM binding z-score [3] | PBM binding z-score [4] | PBM binding z-score [5] | PBM binding z-score [6] | PBM binding z-score [7] | PBM binding z-score [8] | PBM binding z-score [9] | PBM binding z-score [10] | PBM binding z-score [11] | PBM binding z-score [12] | PBM binding z-score [13] | PBM binding z-score [14] | PBM binding z-score [15] | PBM binding z-score [16] | PBM binding z-score [17] | PBM binding z-score [18] | PBM binding z-score [19] | PBM binding z-score [20]
CCTCGGAGGAAAGAAGGTCAGAGCTGTCCGCTTT | 0.768 | 1.38 | -0.152 | 0.92 | -0.651 | 2.01 | -0.343 | 0.98 | -0.857 | 0.12 | 0.673 | 0.86 | -2.12 | -1.68 | 1.32 | 1.16 | -0.583 | 1.95 | 0.0336 | 2.27
ACTAGTAGTTGACTTAGGGCAACCGATACGACGC | -0.211 | -0.0231 | -0.428 | -0.351 | -0.259 | -0.00302 | 0.852 | -0.176 | -0.0859 | -0.0744 | -0.00679 | 0.335 | 0.301 | 0.391 | -0.372 | -0.0724 | -0.195 | 0.555 | 0.281 | 0.593
TAGCCTAGGTCAGATCGGTCCAGTATACGCTATA | 1.8 | 0.953 | -0.475 | 0.809 | -0.111 | 1.74 | 0.543 | 0.782 | -0.239 | 0.0897 | 0.702 | 1.74 | -0.14 | -0.564 | -0.166 | 2.34 | -0.919 | 0.948 | -0.74 | 2.78
AGAATGAGGTTACCAAAAATCAGGGAAACGCTTG | 1.63 | 2.73 | -0.193 | 1.54 | -0.426 | 3.2 | 2.49 | 2.98 | 0.857 | 2.25 | 4.5 | 3.48 | 1.31 | 0.817 | 0.553 | 1.04 | -0.0178 | 1.76 | 0.389 | 2.08
GATACAGGGTCAAGGCAAGAGTACGCGTATTGAT | 6.93 | 4.47 | 0.251 | 3.95 | 0.189 | 6.03 | 6.09 | 5.4 | 2.18 | 4.16 | 2.89 | 4.14 | 1.59 | 0.74 | 2.69 | 3.78 | 0.428 | 4.61 | 1.12 | 4.62
ATCTCTAGGTAAAGTTCAGTGACAGATCGATAGA | 1.17 | 2.06 | 1.97 | 1.27 | 1.26 | 2.36 | 3.41 | 4.29 | 2.51 | 4.24 | 2.61 | 2.57 | 1.53 | 2.1 | 2.05 | 2.12 | 2.52 | 1.43 | 2.08 | 2.75
TCTAGCAGGCCAGAGGGTCCCTCAAGAGGTACGG | -1.21 | -0.594 | -0.832 | -1.08 | -1.75 | -0.293 | 0.254 | 1.14 | 1.15 | 0.873 | 0.4 | -0.351 | -0.654 | -1.83 | -0.97 | -0.673 | -1.06 | -0.482 | -1.2 | -0.136
TCATATAGGTAAAGGTGAAAGCCGAACGATATGA | 0.132 | 1.05 | -0.406 | 1.09 | -0.488 | 3.13 | 3.82 | 4.43 | 4.34 | 4.51 | 3.94 | 4.09 | 1.05 | 1.68 | 1.25 | 0.502 | -0.307 | 1.44 | -0.251 | 1.83
TCTCGGAGGCCACGAAAGGTCAGAGCTCGACATC | 3.4 | 5.27 | 1.95 | 3.63 | -0.386 | 3.82 | 1.39 | 2.91 | 2.22 | 2.46 | 1.78 | 1.96 | 0.112 | -0.0793 | 2.29 | 4.58 | -0.146 | 4.54 | 0.24 | 4.24
GCGACTGGGGCAGCAGCAGGTTACCATAACTTAA | -0.536 | -0.657 | -0.621 | -0.287 | -1.12 | 0.405 | 0.4 | -0.0757 | -0.451 | -0.719 | 3.5 | 2.23 | -1.15 | -0.983 | -0.687 | -0.502 | -0.939 | -0.19 | -0.8 | 0.608
ATACCAAGGTGATCGTGAGGTCGTTAATACTAAC | 1.59 | 1.12 | 0.651 | 1.37 | -0.102 | 1.55 | 0.445 | 0.146 | -0.147 | 0.0284 | 0.582 | 1.08 | 0.575 | 0.441 | 1.01 | 3.26 | 1.7 | 2.15 | 0.0918 | 1.44
CCTGCTAGGTCAATGGTCAGCGAAAGCAGCTCGC | 2.75 | 2.4 | -0.241 | 1.4 | 0.134 | 3.37 | 5.06 | 5.2 | 3.2 | 5.18 | 4.19 | 4.06 | 0.555 | -0.25 | 1.7 | 0.865 | -0.255 | 1.87 | -0.0474 | 3.71
CCTTACGGGTCACCCCAGGTTATAGCATCGGAGT | 5.74 | 6.63 | 1.25 | 4.43 | -0.027 | 5.01 | 4.23 | 4.51 | 1.22 | 3.1 | 1.58 | 3.6 | 0.299 | -0.0802 | 2.12 | 5.4 | 0.158 | 4.43 | 0.572 | 3.79
AGAACGAGGGCCCGCTGAGTTGATAGCAGAGTAG | -0.807 | -1.1 | -0.871 | -1.53 | -1.19 | -1.78 | -0.00223 | -1.4 | -0.848 | -1.55 | -0.75 | -0.481 | -0.976 | -0.618 | -1.15 | -0.97 | -1.05 | -1.3 | -1.68 | -0.616
